Compound activity deposited in PubChem by National Center for Advancing Translational Sciences (NCATS).
HP1b binding inh: HTS for Inhibitors of HP1-beta Chromodomain Interactions with Methylated Histone Tails. AID 540317, 2011. AlphaScreen HP1-beta / biotin-H3K9me3 peptide binding. Chromobox protein homolog 1 (Homo sapiens), P83916. Potency, µM (titrated, usually from 114 µM), for the others: at the top dose activity change, negative = inhibition, usual class: inhibitors. actives 0.56% (n = 390,000); further: nearly all actives have a fitted effect of over 70% in size
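Compound inhibition of the preformed complex between 50 nM HP1-beta and 50 nM biotinylated H3K9me3 peptide was read by AlphaScreen. Buffer was PBS pH 7.4 with 0.01% Tween-20. Incubations ran 30 min at room temperature, with 10 ug/mL donor/acceptor beads.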
L3MBTL1 inh: qHTS Assay for the Inhibitors of L3MBTL1. Potency, µM (top dose mostly 57.1 µM), for the others: at the top dose activity, negative = inhibition, actives largely listed as inhibitors. AlphaScreen L3MBTL1–H3K9me1 peptide binding. actives 0.66% (n = 230,000); further: on the % scale 0 is the no-effect control and ±100 the full control effect; nearly all actives have a fitted effect of over 60% in size
Target sequence (Q9Y468 whole entry, looked up): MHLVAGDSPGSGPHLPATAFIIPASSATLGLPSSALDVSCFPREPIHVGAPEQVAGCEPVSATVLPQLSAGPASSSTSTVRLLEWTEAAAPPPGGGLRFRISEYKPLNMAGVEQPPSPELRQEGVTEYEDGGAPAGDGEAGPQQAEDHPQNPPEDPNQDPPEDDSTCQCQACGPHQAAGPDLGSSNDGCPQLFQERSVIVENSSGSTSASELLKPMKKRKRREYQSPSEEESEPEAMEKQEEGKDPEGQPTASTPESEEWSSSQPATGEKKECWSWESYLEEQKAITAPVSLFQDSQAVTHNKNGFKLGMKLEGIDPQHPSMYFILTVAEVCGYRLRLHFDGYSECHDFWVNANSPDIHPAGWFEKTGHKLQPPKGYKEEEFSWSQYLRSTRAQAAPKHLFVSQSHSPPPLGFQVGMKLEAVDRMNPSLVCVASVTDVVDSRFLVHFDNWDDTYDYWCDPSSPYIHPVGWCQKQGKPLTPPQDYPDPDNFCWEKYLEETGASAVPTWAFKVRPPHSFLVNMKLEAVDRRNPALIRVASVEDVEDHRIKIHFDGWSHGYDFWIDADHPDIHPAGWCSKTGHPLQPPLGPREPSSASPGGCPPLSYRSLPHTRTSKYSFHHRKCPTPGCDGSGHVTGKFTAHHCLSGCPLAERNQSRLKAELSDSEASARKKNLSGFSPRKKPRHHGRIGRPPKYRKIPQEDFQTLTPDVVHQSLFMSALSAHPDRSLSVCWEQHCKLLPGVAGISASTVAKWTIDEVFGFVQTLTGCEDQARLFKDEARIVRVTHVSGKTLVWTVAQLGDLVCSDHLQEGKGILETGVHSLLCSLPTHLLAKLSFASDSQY
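L3MBTL1 50 nM + b-AHA-H3(1-15)K9me1 75 nM, 30 min RT; compound added, 30 min RT; streptavidin donor/Ni-chelate acceptor beads 10 ug/mL each final, 30 min RT dark; AlphaScreen read.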
JMJD2A Tudor: qHTS Assay for Inhibitors of JMJD2A-Tudor Domain; Lysine-specific demethylase 4A (Homo sapiens), O75164; AID 504339, 2011; AlphaScreen JMJD2A-Tudor / H3K4me3 peptide binding; Potency, µM (titrated, usually from 114 µM), for the others: at the highest dose activity change, negative = inhibition, actives largely listed as inhibitors; actives 4.4% (n = 390,000); further: on the % scale 0 is the no-effect control and ±100 the full control effect; nearly all actives have a fitted effect of over 50% in size
G9a inh: qHTS Assay for Inhibitors of Histone Lysine Methyltransferase G9a; Histone-lysine N-methyltransferase EHMT2 (Homo sapiens), Q96KQ7; G9a H3K9 monomethylation, AlphaScreen, 2 h; Potency, µM (titrated, usually from 102 µM), for inactives: at the top dose activity, negative = inhibition, actives largely listed as inhibitors; actives 8.8% (n = 350,000); AID 504332, 2011; further: on the % scale 0 is the no-effect control and ±100 the full control effect; nearly all actives have a fitted effect of over 75% in size
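Compounds were preincubated with 20 nM G9a for 15 min, after which biotinylated H3K9 peptide (500 nM) and SAM (20 uM) started a 2 h room-temperature reaction. Monomethylated product was quantified by antibody-based AlphaScreen chemiluminescence.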
BAZ2B block: qHTS Assay for Inhibitors of BAZ2B; AID 504333, 2011; Potency, µM (top dose mostly 114 µM), for the others: top-dose activity change, negative = inhibition, actives largely listed as inhibitors; actives 4.4% (n = 360,000); AlphaScreen BAZ2B-H3K14Ac peptide displacement; further: on the % scale 0 is the no-effect control and ±100 the full control effect; nearly all actives have a fitted effect of over 60% in size
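Compounds, titrated to a top concentration of 110 uM, were incubated 30 min at room temperature with preformed BAZ2B/acetyl-K14 H3 peptide complex (50 nM each). Proximity signal was measured by AlphaScreen after 20 min with beads.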
Starred values were filed as active, the others as inactive; ! = a repeat was not active; [ ] = dose if it differs, or a comment. Shown are actives, neighbours in structure and some others; about 11% of the full set was active somewhere. The call rests on the fitted dose curve; in most records, active means well fitted inhibition curve with a large enough effect; inconclusive means small, poorly fitted or top-dose-only effect; inactive means no such curve, though single readings can be large or run the other way. Potency means the concentration at half of the fitted maximal effect.

`Cc1cc(C)cc(OCC(=O)Nc2ccc(N3CCCC3)cc2)c1` gave HP1b binding inh -36.0%, L3MBTL1 inh -14.1%, JMJD2A Tudor inconclusive, G9a inh -11.0%[59 µM] and BAZ2B block -29.7%.
Screening CCOc1ccc(C(=O)NCC(c2ccc3c(c2)OCO3)N2CCN(C)CC2)cc1 (stereo not drawn) returned HP1b binding inh 12.2%[57 µM], JMJD2A Tudor -12.6%, G9a inh 7.2%[59 µM] and BAZ2B block 2.7%.
`CN=c1scc(-c2c[nH]c3ccccc23)n1C` gave HP1b binding inh 16.5%, L3MBTL1 inh 1.4%, JMJD2A Tudor -19.4%, G9a inh 39.8µM* and BAZ2B block -12.9%.
C=CCNC1=C(Cl)C(=O)c2ccccc2C1=O was read as HP1b binding inh 50.1µM*, L3MBTL1 inh inconclusive, JMJD2A Tudor 44.7µM*, G9a inh 39.8µM* and BAZ2B block 31.6µM*.
Screening COc1cc(/C=N/N2CCN(Cc3ccc(Cl)cc3)CC2)cc(Br)c1O returned HP1b binding inh -21.0%, L3MBTL1 inh -0.7%[2.29 µM], JMJD2A Tudor 44.7µM*, G9a inh 2.1%[0.501 µM] and BAZ2B block 50.1µM*.
Screening Cc1ccc(-n2[nH]c(C)c(/C=N/NC(=O)c3ccc(O)cc3O)c2=O)cc1 returned HP1b binding inh 21.7%, JMJD2A Tudor 31.6µM*, G9a inh -13.5% and BAZ2B block 28.2µM*.
Screening Cn1c(-n2cccc2)c(-c2c(-c3ccccc3)[nH]c3c2c(=O)[nH]c(=O)n3C)c(=O)[nH]c1=O returned HP1b binding inh -6.6%, L3MBTL1 inh 14.1µM*, JMJD2A Tudor -30.8%, G9a inh -3.5%[12.7 µM] and BAZ2B block 79.4µM*.
CCCn1c2ccc(C)cc2c2n[nH]c(=S)nc21 was read as HP1b binding inh 25.6%, JMJD2A Tudor -24.6%, G9a inh inconclusive and BAZ2B block -35.6%.
Screening O=C(COc1ccccc1Cl)Nc1nnc(S(=O)(=O)N2CCCCCC2)s1 returned HP1b binding inh 47.1%, L3MBTL1 inh -2.8%, JMJD2A Tudor -15.6%, G9a inh 56.2µM*! and BAZ2B block -3.4%.
O=C(Cn1nc(CNc2ccc(Br)cc2)[n+]2c1CCCCC2)c1ccc([N+](=O)[O-])cc1 was read as HP1b binding inh -17.9%, L3MBTL1 inh -30.0%, JMJD2A Tudor -32.3%, G9a inh 70.8µM* and BAZ2B block inconclusive.
For Cc1[nH]n(-c2ccccc2)c(=S)c1C=Nc1cccc([N+](=O)[O-])c1 the results were HP1b binding inh -72.1%, L3MBTL1 inh 1.2%, JMJD2A Tudor 2.51µM* and BAZ2B block 22.4µM*.
O=C(NC(=S)Nc1ccc(S(=O)(=O)Nc2nccs2)cc1)c1ccccc1F was read as HP1b binding inh inconclusive, JMJD2A Tudor inconclusive, G9a inh 10µM* and BAZ2B block inconclusive.
COc1ccc(-n2nc3ccc(N)cc3n2)cc1Cl was read as HP1b binding inh 55.3%, L3MBTL1 inh 4.5%[2.29 µM], JMJD2A Tudor 34.7%, G9a inh -1.4%[0.501 µM] and BAZ2B block -0.5%.
Screening CCOC(=O)c1c(S(=O)(=O)N2CCC(C(=O)Nc3ccc(C)cn3)CC2)c(C)n(C)c1C returned HP1b binding inh 12.8%, JMJD2A Tudor -11.7%, G9a inh -36.6%[59 µM] and BAZ2B block -3.4%.
`CC(=O)c1cccc(NC(=O)c2noc3c2CCCC3)c1` gave HP1b binding inh 39.8%, JMJD2A Tudor -8.2%, G9a inh 5.4%[59 µM] and BAZ2B block -0.7%.
Screening O=C(O/N=C\c1ccc(N2CCCCC2)c([N+](=O)[O-])c1)c1c(F)cccc1F returned HP1b binding inh inconclusive, L3MBTL1 inh inconclusive, JMJD2A Tudor inconclusive, G9a inh 14.1µM* and BAZ2B block inconclusive.
Screening COc1ccc(-n2c(SCC(=O)Nc3ccc4c(c3)OCO4)nc3c([nH]c4ccccc43)c2=O)cc1 returned HP1b binding inh 10.2%[57 µM], JMJD2A Tudor -11.9%, G9a inh 4.8%[59 µM] and BAZ2B block -0.3%.
COc1ccccc1OCCCSc1nc(-c2ccc(C(C)(C)C)cc2)nc2cc(=O)[nH]n12 was read as HP1b binding inh 2.24µM*, JMJD2A Tudor 50.1µM*, G9a inh -2.0%[59 µM] and BAZ2B block inconclusive.
Screening CC(C)c1ccc(NC2CCCN(C(=O)c3ccsc3)C2)cc1 (stereo not drawn) returned HP1b binding inh 14.1%, JMJD2A Tudor inconclusive, G9a inh -11.4% and BAZ2B block -18.2%.
O=C(Oc1ccccc1)N1CCC2(CC1)CCN(c1ccccn1)CC2 was read as G9a inh -8.4%[12.7 µM].
Cc1ccc(NC(=O)CCCCCC2NC(=O)NC2C)cc1 (stereo not drawn) was read as HP1b binding inh 1.12µM*, JMJD2A Tudor 0.355µM*, G9a inh inconclusive and BAZ2B block 0.794µM*.
For Brc1cc2c(cc1/C=N/Nc1nc3ccccc3s1)OCO2 the results were HP1b binding inh 22.6%, L3MBTL1 inh 0.4%, JMJD2A Tudor -28.3%, G9a inh 24.8% and BAZ2B block 1.2%.
For CC(NC(=O)CN(c1ccc(Cl)cc1Cl)S(=O)(=O)c1ccccc1)c1ccccc1 (stereo not drawn) the results were HP1b binding inh 23.1%, JMJD2A Tudor -6.3%, G9a inh 2.6%[59 µM] and BAZ2B block -7.8%.
Screening O=C(CNC(=O)c1ccccc1C(=O)O)c1ccccc1 returned HP1b binding inh 36.5%, L3MBTL1 inh 5.4%, JMJD2A Tudor -28.6%, G9a inh 20µM* and BAZ2B block -7.2%.
O=C(/C=C/c1ccc2ccccc2n1)c1cc(Cl)ccc1O was read as HP1b binding inh -7.5%, JMJD2A Tudor inconclusive, G9a inh 13.3%[0.501 µM] and BAZ2B block 70.8µM*.
For Cc1ccc(Cn2ccn(Cc3ccc(C)cc3)c(=O)c2=O)cc1 the results were HP1b binding inh 30.9%, JMJD2A Tudor -18.1%, G9a inh -12.6%[59 µM] and BAZ2B block -25.5%.
CN(C)c1ccc(N=C/C=C2\N(C)c3ccccc3C2(C)C)cc1 was read as HP1b binding inh 50.1µM*, L3MBTL1 inh inconclusive, JMJD2A Tudor -8.2%[11.4 µM], G9a inh 39.8µM* and BAZ2B block 35.5µM*.
